High-throughput results as filed in PubChem.
A selection: hits, their analogues and other compounds. The true share with any hit is near 5.7%.
D3 ag: agonists of human D3 dopamine receptor; P35462; D3R DiscoveRx beta-arrestin cells, luminescence, 90 min; max activation, %; hit rate 0.58% among 410,000; in the data active = max activation above about 30%
Target sequence (P35462 whole entry, looked up): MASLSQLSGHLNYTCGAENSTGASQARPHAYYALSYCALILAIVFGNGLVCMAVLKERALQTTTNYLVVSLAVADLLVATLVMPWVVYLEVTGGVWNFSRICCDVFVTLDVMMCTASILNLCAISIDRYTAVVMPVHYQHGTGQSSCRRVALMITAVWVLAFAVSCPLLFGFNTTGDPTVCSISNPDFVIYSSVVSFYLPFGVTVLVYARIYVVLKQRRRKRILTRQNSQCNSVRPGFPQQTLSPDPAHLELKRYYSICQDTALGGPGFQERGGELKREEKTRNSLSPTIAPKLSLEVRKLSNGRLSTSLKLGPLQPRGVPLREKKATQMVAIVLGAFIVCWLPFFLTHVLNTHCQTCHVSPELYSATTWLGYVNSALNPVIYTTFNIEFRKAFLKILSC
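Agonist-mode cell screen: cells plated at 1500/well and incubated overnight at 37 °C, then exposed to library compounds for 90 min at 37 °C. Detection reagent was added for 30–60 min at room temperature, and luminescence was read.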
HEK293 tox: cytotoxicity in counter-screen for GLP-1R inverse agonists | Potency, µM (highest dose often 38.3 µM), usual class: inhibitors | hit rate 0.13% among 410,000 | HEK293 cAMP-luciferase reporter cells, luminescence, 24 h;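 also: loss of luciferase light is scored as toxicity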
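Here, cytotoxicity is scored as loss of luminescence. The MLSMR collection was tested on cells seeded in medium containing 10% Nu serum, with a 24 hr compound exposure preceded by 12 hours of culture.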
ClpP mod: qHTS Assay for Activators of ClpP; purified B. subtilis ClpP, FRET peptide cleavage, 20 min; Potency, µM (doses to about 57.5 µM); AID 651965, 2013; ATP-dependent Clp protease proteolytic subunit (Bacillus subtilis (strain 168)), P80244; hit rate 1.9% among 340,000; active = well fitted falling curve with a large enough effect; inconclusive = small, poorly fitted or top-dose-only effect; inactive = no such curve, though single readings can be large or run the other way; also: the source files actives as falling curves though it sought activators and does not explain the sign; nearly all actives have a fitted effect of over 65% in size
Target sequence (P80244 whole entry, looked up): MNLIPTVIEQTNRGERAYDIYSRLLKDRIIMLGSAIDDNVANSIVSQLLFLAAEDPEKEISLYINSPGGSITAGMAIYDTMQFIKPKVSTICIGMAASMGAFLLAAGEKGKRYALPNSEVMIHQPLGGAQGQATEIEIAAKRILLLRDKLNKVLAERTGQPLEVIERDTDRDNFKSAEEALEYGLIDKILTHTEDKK
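FRET quenching reversal measured ClpP activation: 10 microg/mL B. subtilis ClpP at pH 8 with the FRET-FV decapeptide, read at 430 nm after 320 nm excitation. The 20-min minus 0-min signal was scaled between DMSO/no-enzyme wells and ADEP (5.8 microM final).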
GLP-1R inv ag: acts as inverse agonist at human GLP-1 receptor; P43220; HEK293 GLP-1R CRE-luciferase, luminescence, 24 h; GLP-1R form is constitutively active; Potency, µM (series often up to 38.3 µM), usual class: inhibitors; hit rate 1.6% among 410,000; AID 624417; also: nearly all actives have a fitted effect of over 55% in size
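Assay principle: reduced luminescence from a cAMP-responsive reporter in HEK293 cells co-expressing a constitutively active GLP-1R. Conditions: 24 hr compound incubation, 37 deg C, 5% CO2.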
GLP-1R agonist: agonists of human GLP-1 receptor; hit rate 0.007% among 380,000; Potency, µM (doses to about 45.6 µM), most hits filed as activators; P43220; HEK293 GLP-1R CRE-luciferase, luminescence, 4-6 h; cells express a hypersensitive GLP-1R form
DRD3 antagonist: blocks the human D3 dopamine receptor; D3R cells, DiscoveRx beta-arrestin luminescence, antagonist mode; hits give low values; P35462; AID 652054; hit rate 2.5% among 360,000; max response, negative = inhibition, %; in the data active = max response below about -50%; inconclusive = no clear call, values can overlap the other calls
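Cells expressing the human receptor were seeded at 1500 cells/well, incubated overnight at 37 degrees C in 5% CO2, then exposed to library compounds with dopamine controls for 90 minutes at 37 degrees C before luminescent detection.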
ClpP validation: validation of B. subtilis ClpP protease hits (inhibitors). shares compounds with ClpP mod. purified B. subtilis ClpP, FRET-FV substrate cleavage, 20 min. Potency, µM (doses to about 57.5 µM), usual class: inhibitors. hit rate 40% among 470; also: nearly all actives have a fitted effect of over 70% in size
Hits are given with their value; 0 = inactive; ? = inconclusive; - = no result shown; ! = a repeat was not active. Unless noted, calls follow the shape of the dose curve; as a rule, active = well fitted curve in the direction sought with a large enough effect; inconclusive = small, poorly fitted or top-dose-only effect, or another doubt; inactive = no such curve, though single readings can be large; an effect the other way counts as inactive or inconclusive.

SMILES	D3 ag	HEK293 tox	ClpP mod	GLP-1R inv ag	GLP-1R agonist	DRD3 antagonist	ClpP validation
Cc1ccccc1S(=O)(=O)NC(=O)C1(C)CCN1C(=O)c1cccc2ccccc12 (stereo unspecified)	0	0	0	0	0	0	-
COc1ccc(CCNc2cc(C)nc3c(-c4ccc(Cl)cc4)cnn23)cc1OC	0	0	8.9µM	?	0	0	24µM
CCOc1ccccc1CNC(=O)c1cnc2sc(N3CCCC3)nn2c1=O	0	0	7.9µM	0	-	-	0
Cc1ccc(C(=O)Nc2cccc(C(F)(F)F)c2)cc1NC(=O)c1nccnc1N	0	0	0	0	0	0	?
CCOc1ccc(C2C=C(c3ccc(C)cc3)Nc3nnnn32)cc1 (stereo unspecified)	0	0	10µM	?	0	0	0
CCN(CC)c1ccc(NC(=O)C2CCN(S(=O)(=O)c3cnc[nH]3)CC2)c(C)c1	0	0	0	0	-	-	-
NC(=O)c1ccc2c(c1)OCCO2	0	0	0	0	0	0	0
CCOc1ccc(-c2cn3c(n2)sc2cc(C(=O)NC4CCCc5ccccc54)ccc23)cc1 (stereo unspecified)	0	0	5µM	0	-	-	?
Cc1ccccc1N(CC(=O)Nc1ccc(S(=O)(=O)N2CCOCC2)cc1)S(C)(=O)=O	0	0	0	0	0	0	0
c1ccc2nc(-c3ccc(N4CCOCC4)cc3)ccc2c1	0	0	0	0	0	0	0
COC(=O)c1c(-c2ccc(S(C)(=O)=O)cc2)sc2ccc(OC)cc12	0	0	0	0	0	0	-
Cc1ccc(NC(=O)c2oc3ccccc3c2NC(=O)Cc2ccccc2)cc1	0	0	0	0	0	-	?
COc1ccc(N(C)C(=O)NCc2noc3ccc(C)cc23)c(OC)c1	0	0	0	0	-	-	-
COc1ccc(N2C(=O)NC3CC2(C)Oc2ccc(Br)cc23)cc1OC (stereo unspecified)	0	0	0	0	0	0	0
COc1ccc(NC(=O)c2ccco2)cc1NC(=O)c1cc2ccccc2o1	0	0	0	0	0	0	19µM
COc1cccc(N2CCN(c3ncnc4c3c(-c3ccccc3)cn4-c3cccc(C(F)(F)F)c3)CC2)c1	0	0	4µM	0	-	-	22µM
O=c1c2ccccc2nc2n1CCCCN2	0	0	4µM	0	0	0	24µM
O=c1c(-c2cc3ccccc3[nH]2)nc2ccccc2n1C(CCc1ccccc1)c1nc2ccccc2[nH]1 (stereo unspecified)	0	0	0	3.2µM	-	0	0
O=C(Nc1cccc(-c2cn3ccccc3n2)c1)c1cc2ccccc2oc1=O	0	0	0	0	0	0	0
CCc1cc(N2CCOCC2)cc2c1[nH]c1ccccc12	0	0	10µM	?	0	0	17.2µM
CN(Cc1ccccc1)C(=O)c1ncn(C)c1C(=O)N(C)Cc1ccccc1	0	0	0	0	0	0	-
O=C(CN(c1ccccc1)S(=O)(=O)c1ccccc1)Nc1ccccc1C(=O)NCc1ccco1	0	0	?	?	0	0	-
Fc1ccccc1N1CCN(c2nnc(C(F)(F)F)c3nnn(Cc4ccccc4)c23)CC1	0	0	7.94µM	0	-	-	19.3µM
COc1ccccc1NC(=O)CN1CCCCC1	0	0	4µM	0	0	0	0
COc1ccc2oc(=O)c(C(=O)Oc3ccc(NC(C)=O)cc3)cc2c1	0	0	0	0	0	0	0
SMILES	D3 ag	HEK293 tox	ClpP mod	GLP-1R inv ag	GLP-1R agonist	DRD3 antagonist	ClpP validation
c1ccc2c(c1)NC1(CCCCC1)n1c-2nc2ccccc21	0	0	2.51µM	0	0	0	13.7µM
O=C(OCc1ccccc1)N1CCC2CC1c1cc(-c3ccccc3)ccc12 (stereo unspecified)	0	0	0	?	0	0	-
COc1cccc2c1cc1c(=O)n(CC(=O)N3CCN(c4ccccc4F)CC3)nc(C)n12	0	0	7.9µM	0	-	-	3.1µM
COc1c(C)cccc1C(=O)Nc1ccc(-c2nc3ccccc3s2)c(Cl)c1	0	0	7.9µM	0	-	-	0
CCOC(=O)c1cc2c(C)nn(-c3ccccc3)c2s1	0	0	0	0	0	0	-
O=C(CN1CCN(S(=O)(=O)c2ccc(Br)cc2)CC1)Nc1ccc2c(c1)OCCO2	0	0	0	?	0	?	-
COCCNC(=O)CSc1nc(-c2ccccc2C)nc2c1c(=O)n(C)c(=O)n2C	0	0	0	0	-	-	-
C#CCN1[C@@H]2CCN(C2)c2cc(Br)ccc2S1(=O)=O	0	0	0	0	0	0	-
CCN(CC)S(=O)(=O)c1cccc2c(N(C)C)cccc12	0	0	3.5µM	?	0	0	0
CCCC1CCC(c2ccc(C(N)=O)cc2)CC1 (stereo unspecified)	0	0	0	0	0	0	0
CC1=C(C(=O)Nc2ccccc2)C(c2ccc(C)cc2)N=C(Nc2nc3ccccc3o2)N1 (stereo unspecified)	0	?	5.01µM	?	0	0	24.3µM
COCCCn1c(SCC(=O)Nc2ccc(F)cc2)nc2c(sc3ccccc32)c1=O	0	0	0	0	0	-	-
O=c1oc2ccc3ccccc3c2cc1-c1nc2ccccc2o1	0	0	2.5µM	0	0	0	0
CCCCn1cc2c(c1-c1ccc(Br)cc1)c(=O)n(C)c(=O)n2C	0	0	0	0	-	-	-
COc1cc2c(cc1NC(=O)CN1CCN(S(=O)(=O)c3ccccc3F)CC1)oc1ccccc12	0	0	3.5µM	0	0	0	?
O=S(=O)(c1ccccc1)N1CCC2(CC1)OCCN2S(=O)(=O)c1cccs1	0	0	0	0	0	0	0
O=C(Nc1cccc(NC(=O)c2ccc(-c3ccc(Br)cc3)o2)c1)c1ccccc1	0	0	0	?	0	0	22µM
Cc1ccn2c(Nc3ccc(C(C)C)cc3)c(-c3ccsc3)nc2c1	0	0	4µM	0	-	-	0
O=C(NCc1ccccc1)C(c1cccc2ccccc12)n1c(=O)c(-c2cc3ccccc3[nH]2)nc2ccccc21 (stereo unspecified)	0	0	0	?	-	0	0
Cc1ccc(Cl)cc1NC(=O)CCc1c(C)nc2c3cccnc3nn2c1C	0	0	3.5µM	0	-	-	19µM
COCCN(C(=O)COC(=O)c1cccnc1Cl)c1c(N)n(Cc2ccccc2)c(=O)[nH]c1=O	0	0	0	0	0	0	-
COc1ccc(C(=O)N2CCCC(c3cc(C(=O)NCc4ccc(F)cc4)no3)C2)cc1 (stereo unspecified)	0	0	0	0	0	?	-
COc1ccc2cc3cc(C(=O)N4CC(C)CC(C)C4)oc3nc2c1 (stereo unspecified)	0	0	?	?	0	0	-
CCC(=O)N(CCc1ccccc1C)Cc1cc2ccc(C)cc2[nH]c1=O	0	0	0	0	0	0	-
CN(C)S(=O)(=O)Oc1ccccc1C(=O)Nc1cccc(C(F)(F)F)c1	0	0	0	?	0	0	0
